Measurements published in PubChem BioAssay.
Activity calls are given as the source filed them. Unless noted, the rule behind the calls is not given here.

Assays:
[1] = compounds binding Alexa647 anti-His antibody – biochemical, small-molecule microarray, 635 nm fluorescence, artefact control for SMM control protein annotation, primary screen (AID 1128); settings: higher = more signal;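 note: score merges feature fluorescence with signal-to-noise for each printed compound spot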
[2] = system: Human papillomavirus type 1a E7 protein (residues 1-88); assay: HPV1a E7 small-molecule binders, primary screen, biochemical, small-molecule microarray, residues 1-88, 635 nm (AID 1129); settings: small-molecule microarray binding, fluorescence 635 nm; higher = more signal
[3] = target: Focal adhesion kinase 1 (Homo sapiens) (UniProt Q05397); assay: PTK2 protein binding on printed compound slides – biochemical, small-molecule microarray, 635/667 nm fluorescence, BSA, DTT, primary screen (AID 1130); settings: 635 nm fluorescence, higher = more signal;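 note: composite of spot emission at 667 nm and signal to noise over triplicate slides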
[4] = system: Fibrinogen (Alexa647-labelled); assay: Alexa647-fibrinogen binding to printed small molecules – biochemical, small-molecule microarray, 635/667 nm fluorescence, artefact control for SMM control-protein annotation, profiling panel (AID 1131); settings: fibrinogen-A647 binding fluorescence, higher = more signal;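 note: z-score merges 667 nm fluorescence with per-spot signal-to-noise over triplicate slides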
[5] = target: Follistatin (Homo sapiens) (UniProt P19883); assay: FST protein binding to printed compounds – biochemical, small-molecule microarray, 635/667 nm fluorescence, primary screen (AID 1132); settings: 635 nm fluorescence, higher = more signal
[6] = target: Fibroblast growth factor 2 (Homo sapiens) (UniProt P09038); assay: basic fibroblast growth factor binding to printed compounds – biochemical, small-molecule microarray, 635/667 nm fluorescence, primary screen (AID 1133); settings: FGF2, fluorescence 635/667, higher = more signal
[7] = JC-1 mitochondrial potential readout, lung cancer cells – cell-based, A549, JC-1 fluorescence, basal, 24 h, 100 nL, profiling panel (AID 1138); settings: higher = more signal;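 note: A549 lung adenocarcinoma cells under basal conditions with no added stimulus; test concentration not given here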
Lefty1 = Lefty1 protein binding to printed compounds – biochemical, small-molecule microarray, 635/667 nm fluorescence, primary screen (AID 1139); settings: fluorescence 635/667, higher = more signal
[8] = system: wheat germ agglutinin (Triticum aestivum), Alexa647-labelled; assay: Alexa647-WGA lectin binding to printed small molecules – biochemical, small-molecule microarray, 635/667 nm fluorescence, artefact control for SMM control-protein annotation, profiling panel (AID 1140); settings: WGA-A647 binding, 635 nm fluorescence, higher = more signal;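 note: score merges 667 nm feature emission with signal to noise over triplicate slides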
[9] = target: Luciferin 4-monooxygenase (Photinus pyralis) (UniProt P08659); assay: inhibition of purified Photinus pyralis luciferase – biochemical, luminescence, purified enzyme, 2006 set, primary screen (AID 1141); settings: purified firefly luciferase, SteadyGlo luminescence, 30 min; higher = more signal, called active from +8 up or from −8 down;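 note: cell-free assay with purified firefly luciferase at 100 ng per well in PBS; test concentration not given here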
[10] = system: Wnt5a (protein binding on small-molecule microarray); assay: small molecules binding Wnt5a protein – biophysical, small-molecule microarray, 635/667 nm fluorescence, primary screen (AID 1142); settings: 635 nm fluorescence, higher = more signal;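 note: fluorescence read at 667 nm with signal to noise per printed feature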
[11] = ATP-based viability of Huh7 replicon cells – cell-based, CellTiter-Glo luminescence, basal, 48 h, cytotoxicity control for HCV replication inhibitor project, primary screen (AID 1143); settings: higher = more signal, called active from +8 up or from −8 down;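 note: Huh7 hepatoma cells carrying a hepatitis C replication reporter with no stimulus; test concentration not given here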
[12] = Pseudomonas biofilm growth suppression – PAO1 strain, BacTiter-Glo luminescence, LB-PBS, primary screen (AID 1144); settings: P. aeruginosa PAO1 biofilm, 12 h, higher = more signal
[13] = basal CRE-LacZ reporter activity in PC12 – cell-based, unstimulated, primary screen (AID 1145); settings: no forskolin, luminescence, 4.5 h, higher = more signal, called active from +8 up or from −8 down
[14] = forskolin-driven CRE-LacZ activity in PC12 – cell-based, CRE-LacZ reporter, forskolin-stimulated, primary screen (AID 1146); settings: luminescence, 4.5 h, higher = more signal, called active from +8 up or from −8 down;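 note: PC12 cells with 6xCRE LacZ reporter stimulated by forskolin 10 µM; beta-galactosidase reporter signal reflecting CREB driven transcription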
[15] = target: Streptavidin (Streptomyces avidinii) (UniProt P22629); assay: compounds binding control protein streptavidin – biophysical, small-molecule microarray, 635/667 nm fluorescence, artefact control for SMM compound annotation, primary screen (AID 1147); settings: higher = more signal;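 note: signal reflects streptavidin binding to arrayed compounds as a control protein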
[16] = probe aInhba binding on compound microarray – biochemical, small-molecule microarray, 635/667 nm fluorescence, primary screen (AID 1148); settings: higher = more signal;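 note: score merges 667nm spot fluorescence with signal-to-noise for antibody binding to printed compounds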
Torsin-1A (Homo sapiens) [17] = target: Torsin-1A (Homo sapiens) (UniProt O14656); assay: TOR1A wild-type binding on microarray – cell lysate, small-molecule microarray, lysate, 635/667 nm, primary screen (AID 1149); settings: COS7 hTOR1A-WT lysate, 635 nm fluorescence, higher = more signal
Torsin-1A (Homo sapiens) [18] = target: Torsin-1A (Homo sapiens) (UniProt O14656); assay: torsin A mutant lysate binding on microarrays – cell lysate, small-molecule microarray, COS7 lysate, 635/667 nm fluorescence, primary screen (AID 1150); settings: COS7 hTOR1A mutant lysate, 635 nm fluorescence, higher = more signal;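 note: score pools 667 nm emission and signal to noise measuring lysate protein binding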
[19] = system: Sonic hedgehog protein (Shh); assay: Sonic hedgehog microarray binding compounds – biochemical, small-molecule microarray, 635/667 nm fluorescence, primary screen (AID 1151); settings: 635 nm fluorescence, higher = more signal;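 note: Shh protein binding to compounds spotted on small-molecule microarray slides; score combines spot fluorescence intensity with signal-to-noise across triplicate slides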

Chain of Focal adhesion kinase 1 (Homo sapiens) (Q05397 whole entry, looked up): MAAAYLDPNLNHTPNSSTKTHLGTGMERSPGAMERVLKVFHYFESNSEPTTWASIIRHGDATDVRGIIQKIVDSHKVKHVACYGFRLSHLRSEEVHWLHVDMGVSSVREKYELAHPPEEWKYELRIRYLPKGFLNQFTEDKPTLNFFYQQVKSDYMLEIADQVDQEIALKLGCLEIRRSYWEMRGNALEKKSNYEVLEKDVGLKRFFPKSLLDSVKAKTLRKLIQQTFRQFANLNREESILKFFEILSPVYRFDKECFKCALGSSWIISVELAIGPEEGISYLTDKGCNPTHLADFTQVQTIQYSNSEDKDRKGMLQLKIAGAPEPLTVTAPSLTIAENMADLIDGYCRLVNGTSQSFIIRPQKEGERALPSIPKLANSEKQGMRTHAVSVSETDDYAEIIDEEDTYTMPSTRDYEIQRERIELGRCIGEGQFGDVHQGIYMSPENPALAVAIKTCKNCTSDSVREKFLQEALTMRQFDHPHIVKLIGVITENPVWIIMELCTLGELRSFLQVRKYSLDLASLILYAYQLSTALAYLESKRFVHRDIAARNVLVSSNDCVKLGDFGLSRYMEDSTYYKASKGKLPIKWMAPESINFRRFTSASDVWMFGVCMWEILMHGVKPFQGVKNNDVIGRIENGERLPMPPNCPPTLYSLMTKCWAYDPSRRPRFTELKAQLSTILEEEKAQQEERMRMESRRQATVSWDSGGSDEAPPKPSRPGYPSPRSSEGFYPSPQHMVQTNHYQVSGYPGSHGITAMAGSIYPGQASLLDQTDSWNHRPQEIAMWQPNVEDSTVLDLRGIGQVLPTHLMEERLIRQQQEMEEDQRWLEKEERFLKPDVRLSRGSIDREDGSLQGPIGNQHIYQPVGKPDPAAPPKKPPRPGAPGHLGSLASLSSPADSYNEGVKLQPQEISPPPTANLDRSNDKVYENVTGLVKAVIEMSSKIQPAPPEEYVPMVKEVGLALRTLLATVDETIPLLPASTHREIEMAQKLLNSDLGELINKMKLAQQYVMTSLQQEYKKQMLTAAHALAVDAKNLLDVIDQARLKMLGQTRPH
Chain of Torsin-1A (Homo sapiens) (O14656 whole entry, looked up): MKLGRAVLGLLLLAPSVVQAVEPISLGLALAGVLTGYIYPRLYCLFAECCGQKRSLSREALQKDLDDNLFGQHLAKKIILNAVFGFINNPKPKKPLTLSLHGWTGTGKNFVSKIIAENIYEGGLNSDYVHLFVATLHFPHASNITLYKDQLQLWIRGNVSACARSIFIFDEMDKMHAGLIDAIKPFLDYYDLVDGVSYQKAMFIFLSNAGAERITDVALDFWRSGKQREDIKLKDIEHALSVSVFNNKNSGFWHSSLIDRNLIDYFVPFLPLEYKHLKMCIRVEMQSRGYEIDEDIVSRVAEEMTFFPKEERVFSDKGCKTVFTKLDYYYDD
Chain of Streptavidin (Streptomyces avidinii) (P22629 whole entry, looked up): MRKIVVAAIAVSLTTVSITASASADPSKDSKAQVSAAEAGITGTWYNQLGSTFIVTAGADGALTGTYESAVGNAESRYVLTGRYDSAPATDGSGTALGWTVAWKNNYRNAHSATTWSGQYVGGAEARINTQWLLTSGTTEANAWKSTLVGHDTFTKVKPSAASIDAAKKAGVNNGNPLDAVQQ
Chain of Luciferin 4-monooxygenase (Photinus pyralis) (P08659 whole entry, looked up): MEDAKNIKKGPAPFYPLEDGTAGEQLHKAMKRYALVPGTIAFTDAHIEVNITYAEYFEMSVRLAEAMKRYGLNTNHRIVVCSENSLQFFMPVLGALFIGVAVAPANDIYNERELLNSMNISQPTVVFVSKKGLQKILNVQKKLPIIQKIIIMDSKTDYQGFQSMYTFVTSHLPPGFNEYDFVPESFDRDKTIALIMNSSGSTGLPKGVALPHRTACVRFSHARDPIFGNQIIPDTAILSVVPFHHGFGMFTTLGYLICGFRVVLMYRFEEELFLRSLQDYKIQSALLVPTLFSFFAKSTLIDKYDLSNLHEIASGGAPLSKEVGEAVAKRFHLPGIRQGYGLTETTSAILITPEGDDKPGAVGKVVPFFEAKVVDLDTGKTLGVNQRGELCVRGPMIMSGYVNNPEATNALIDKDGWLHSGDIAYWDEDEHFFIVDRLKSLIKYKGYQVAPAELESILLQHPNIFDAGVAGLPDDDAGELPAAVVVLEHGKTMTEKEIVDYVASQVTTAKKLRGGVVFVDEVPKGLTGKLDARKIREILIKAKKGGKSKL
Chain of Follistatin (Homo sapiens) (P19883 whole entry, looked up): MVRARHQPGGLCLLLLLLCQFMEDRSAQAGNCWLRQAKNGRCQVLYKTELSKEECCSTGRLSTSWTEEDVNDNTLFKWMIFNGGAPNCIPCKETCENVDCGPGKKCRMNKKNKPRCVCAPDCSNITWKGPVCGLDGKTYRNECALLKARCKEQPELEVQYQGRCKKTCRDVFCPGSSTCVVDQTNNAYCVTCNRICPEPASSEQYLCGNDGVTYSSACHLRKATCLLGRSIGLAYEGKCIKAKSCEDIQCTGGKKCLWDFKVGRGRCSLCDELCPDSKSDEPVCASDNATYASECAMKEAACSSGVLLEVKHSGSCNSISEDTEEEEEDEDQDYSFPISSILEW
Chain of Fibroblast growth factor 2 (Homo sapiens) (P09038 whole entry, looked up): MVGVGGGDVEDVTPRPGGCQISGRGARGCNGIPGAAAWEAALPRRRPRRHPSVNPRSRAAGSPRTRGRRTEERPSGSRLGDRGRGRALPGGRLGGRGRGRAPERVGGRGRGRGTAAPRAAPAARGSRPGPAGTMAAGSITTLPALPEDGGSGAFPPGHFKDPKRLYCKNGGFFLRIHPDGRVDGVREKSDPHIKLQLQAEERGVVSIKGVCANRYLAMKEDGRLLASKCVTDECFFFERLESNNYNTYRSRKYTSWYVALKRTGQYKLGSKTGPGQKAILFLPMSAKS

SMILES	composite z-score [1]	composite z-score [2]	composite z-score [3]	composite z-score [4]	composite z-score [5]	composite z-score [6]	z-score [7]	composite z-score (Lefty1)	composite z-score [8]	z-score [9]	composite z-score [10]	z-score [11]	z-score [12]	z-score [13]	z-score [14]	composite z-score [15]	composite z-score [16]	composite z-score (Torsin-1A (Homo sapiens) [17])	composite z-score (Torsin-1A (Homo sapiens) [18])	composite z-score [19]
COC(=O)[C@@]1(Cc2ccc(F)cc2)[C@@H]2[C@@H](CC(=O)[C@H]2CC(=O)C(=O)N(C)C)CN1C(=O)c1ccccc1	1.49	1.24	0.138	1.01	0.959	-0.213	0.432	-0.198	1.22	1.28 (inactive)	0.618	-2.42 (inactive)	0.215 (inactive)	0.576 (inactive)	0.245 (inactive)	1.91	0.242	0.447	0.884	-0.552
COCCOC(=O)N1C(=O)[C@@]2(c3cc(C#CC4(O)CCCCCC4)ccc31)[C@H](c1ccc(O)cc1)N1[C@H](c3ccccc3)[C@H](c3ccccc3)OC(=O)[C@H]1[C@@H]2C(=O)Nc1nc2ccccc2s1	0.84	1.19	0.482	0.97	1.18	1.05	-1.85	0.562	0.227	-0.715 (inactive)	0.513	-0.073 (inactive)	0.505 (inactive)	1.42 (inactive)	4.93 (inactive)	1.19	0.741	0.549	0.821	1.35
CCOC(=O)C=Cc1cc([N+](=O)[O-])ccc1O	-0.59	-0.455	-0.0779	-0.429	-0.907	-0.652	-2.31	-0.83	-0.0396	1.38 (inactive)	-0.128	-4.44 (inactive)	-0.283 (inactive)	0.173 (inactive)	-2.08 (inactive)	0.572	-0.0523	0.437	0.328	-0.117
O=C1O[C@H](c2ccccc2)[C@H](c2ccccc2)N2[C@H]1[C@@H](C(=O)O)[C@]1(C(=O)Nc3ccc(C#CCCO)cc31)[C@H]2c1ccc(O)cc1	0.0887	0.0227	0.724	-0.862	0.771	-0.317	1.07	-0.279	0.349	-1.72 (inactive)	-0.0604	-1.04 (inactive)	0.301 (inactive)	-1.28 (inactive)	-1.37 (inactive)	-0.668	0.161	0.309	0.499	0.0441
C=CCNC(=O)[C@@H]1[C@H]2C(=O)O[C@H](c3ccccc3)[C@H](c3ccccc3)N2[C@H](c2ccc(OCCO)cc2)[C@@]12C(=O)Nc1ccc(C#CCCO)cc12	2.72	1.19	1.17	0.979	1.16	1.68	0.103	1.52	0.687	-0.947 (inactive)	0.847	-0.625 (inactive)	-0.796 (inactive)	-0.141 (inactive)	-0.118 (inactive)	1.6	1.15	1.26	1.17	1.59
COc1ccc([Si](C)(C)[C@H]2[C@H](CCO)O[C@@]3(C(=O)N(C)c4c(Br)cc(C)cc43)[C@@H]2C)cc1	0.494	0.969	0.295	0.15	0.675	0.425	-1.69	0.486	0.773	0.481 (inactive)	-0.0092	-8.05 (active)	-1 (inactive)	15.2 (active)	-3.2 (inactive)	0.0036	-0.0523	1.15	0.105	1.29
CC(C)C[C@H]1NC(=O)[C@@]23C(=O)N[C@@H](Cc4ccccc4)C2[C@H](C)[C@@]2(C)O[C@H]2C3/C=C/C/C=C\CNC(=O)[C@H](Cc2ccccc2)NC1=O (stereo not given in full)	0.218	0.45	-0.291	0.183	1.01	0.717	0.156	1.24	-0.204	-3.01 (inactive)	0.234	-0.73 (inactive)	-0.137 (inactive)	-0.416 (inactive)	-0.862 (inactive)	-0.279	-0.0189	0.839	0.716	2.06
C=C(COC)/C(=C/C[C@H](OC(=O)c1ccncc1)c1ccc(OCCO)cc1)c1cnc2ccccc2c1	1.96	1.2	0.111	0.967	1.38	1.02	-0.0174	1.33	1.47	-1.34 (inactive)	0.638	-0.593 (inactive)	0.308 (inactive)	6.73 (inactive)	-0.073 (inactive)	1.73	-0.0087	1.27	0.953	2.11
O=C1NC(=O)C2C1C=CC(C(O)c1cccc3ccccc13)N2Nc1ccccn1 (stereo not given)	1.97	0.158	0.132	-0.207	0.169	0.11	1.55	-0.34	0.0591	0.135 (inactive)	0.0051	0.697 (inactive)	-0.484 (inactive)	-0.522 (inactive)	-0.285 (inactive)	0.278	0.185	0.16	0.231	-0.516
